{"source": "paper PMC8384837", "about": "“Expanding the binding specificity for RNA recognition by a PUF domain”", "assay_in_all_cases": "yeast three-hybrid, YBZ-1, SC-Leu-His + 0.5 mM 3-AT, 4 days", "conditions_in_all_cases": "tags: N-Gal4 AD-HA kept; label: inside an RPR1-promoter hybrid RNA with tandem MS2 sites; ssRNA", "key": {"PUM1 PUF domain R6-EWK": {"molecular_target": "T1, PUM1 PUF domain R6-EWK (Homo sapiens, UniProt Q14671 828-1176, N1043E;Y1044W;Q1047K)", "T1 sequence": "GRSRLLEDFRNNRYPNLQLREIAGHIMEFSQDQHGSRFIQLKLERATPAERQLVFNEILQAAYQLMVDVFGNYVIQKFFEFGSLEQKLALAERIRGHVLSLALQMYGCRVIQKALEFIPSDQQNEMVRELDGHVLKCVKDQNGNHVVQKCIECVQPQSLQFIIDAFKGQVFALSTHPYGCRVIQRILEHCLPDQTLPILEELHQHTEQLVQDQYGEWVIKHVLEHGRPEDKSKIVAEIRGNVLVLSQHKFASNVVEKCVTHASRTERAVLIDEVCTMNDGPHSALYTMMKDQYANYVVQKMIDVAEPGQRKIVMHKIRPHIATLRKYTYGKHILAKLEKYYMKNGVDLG", "procedure,_shortened": "(§1)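 Pumilio-1 PUF domain libraries, randomized (NNK) at the three base-contacting residues of each repeat, were co-expressed with matching RNA elements from a centromeric plasmid in strain YBZ-1 (LexA–MS2 coat fusion, HIS3 reporter). Transformants were plated on SC-Leu (input) and SC-Leu-His + 0.5 mM 3-AT (selection) for four days, and repeat regions were PCR-amplified and Illumina-sequenced. The interaction score is the log2 change in variant frequency from input to selection, with pseudocount 1 where absent.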"}, "PUM1 PUF domain R5-TFY": {"molecular_target": "PUM1 PUF domain R5-TFY (Homo sapiens, UniProt Q14671 828-1176, C1007T;R1008F;Q1011Y)", "procedure,_shortened": "as §1"}, "PUM1 PUF domain R6-IYE": {"molecular_target": "T2, PUM1 PUF domain R6-IYE (Homo sapiens, UniProt Q14671 828-1176, N1043I;Q1047E)", "T2 sequence": "T1 sequence with E216I, W217Y, K220E", "procedure,_shortened": "as §1"}, "PUM1 PUF domain R6-LYL": {"molecular_target": "T3, PUM1 PUF domain R6-LYL (Homo sapiens, UniProt Q14671 828-1176, N1043L;Q1047L)", "T3 sequence": "T1 sequence with E216L, W217Y, K220L", "procedure,_shortened": "as §1"}, "PUM1 PUF domain R4-SRN": {"molecular_target": "PUM1 PUF domain R4-SRN (Homo sapiens, UniProt Q14671 828-1176, N971S;H972R;Q975N)", "procedure,_shortened": "as §1"}, "PUM1 PUF domain R3-DYS": {"molecular_target": "PUM1 PUF domain R3-DYS (Homo sapiens, UniProt Q14671 828-1176, C935D;R936Y;Q939S)", "sequence (Q14671 828-1176 C935D/R936Y/Q939S)": "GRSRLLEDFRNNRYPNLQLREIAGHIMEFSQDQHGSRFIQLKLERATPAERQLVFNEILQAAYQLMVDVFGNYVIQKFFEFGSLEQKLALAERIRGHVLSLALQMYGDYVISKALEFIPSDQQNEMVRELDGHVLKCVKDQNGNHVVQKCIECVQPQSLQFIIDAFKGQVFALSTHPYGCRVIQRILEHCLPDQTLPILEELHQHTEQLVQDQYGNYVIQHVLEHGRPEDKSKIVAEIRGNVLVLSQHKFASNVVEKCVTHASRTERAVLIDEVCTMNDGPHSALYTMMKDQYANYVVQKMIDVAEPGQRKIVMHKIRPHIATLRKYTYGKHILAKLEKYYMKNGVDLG", "procedure,_shortened": "as §1"}, "PUM1 PUF domain R5-RQT": {"molecular_target": "PUM1 PUF domain R5-RQT (Homo sapiens, UniProt Q14671 828-1176, C1007R;R1008Q;Q1011T)", "sequence (Q14671 828-1176 C1007R/R1008Q/Q1011T)": "as the sequence (Q14671 828-1176 C935D/R936Y/Q939S) above, with D108C, Y109R, S112Q, C180R, R181Q, Q184T counted along it", "procedure,_shortened": "as §1"}, "PUM1 PUF domain R4-QPG": {"molecular_target": "PUM1 PUF domain R4-QPG (Homo sapiens, UniProt Q14671 828-1176, N971Q;H972P;Q975G)", "sequence (Q14671 828-1176 N971Q/H972P/Q975G)": "as the sequence (Q14671 828-1176 C935D/R936Y/Q939S) above, with D108C, Y109R, S112Q, N144Q, H145P, Q148G counted along it", "procedure,_shortened": "as §1"}, "PUM1 PUF domain R5-DWY": {"molecular_target": "PUM1 PUF domain R5-DWY (Homo sapiens, UniProt Q14671 828-1176, C1007D;R1008W;Q1011Y)", "sequence (Q14671 828-1176 C1007D/R1008W/Q1011Y)": "as the sequence (Q14671 828-1176 C935D/R936Y/Q939S) above, with D108C, Y109R, S112Q, C180D, R181W, Q184Y counted along it", "procedure,_shortened": "as §1"}, "PUM1 PUF domain R5-PFG": {"molecular_target": "PUM1 PUF domain R5-PFG (Homo sapiens, UniProt Q14671 828-1176, C1007P;R1008F;Q1011G)", "sequence (Q14671 828-1176 C1007P/R1008F/Q1011G)": "as the sequence (Q14671 828-1176 C935D/R936Y/Q939S) above, with D108C, Y109R, S112Q, C180P, R181F, Q184G counted along it", "procedure,_shortened": "as §1"}, "PUM1 PUF domain R7-GCD": {"molecular_target": "PUM1 PUF domain R7-GCD (Homo sapiens, UniProt Q14671 828-1176, S1079G;N1080C;E1083D)", "procedure,_shortened": "as §1"}, "PUM1 PUF domain R3-LRE": {"molecular_target": "PUM1 PUF domain R3-LRE (Homo sapiens, UniProt Q14671 828-1176, C935L;Q939E)", "procedure,_shortened": "as §1"}, "PUM1 PUF domain R5-RQQ": {"molecular_target": "PUM1 PUF domain R5-RQQ (Homo sapiens, UniProt Q14671 828-1176, C1007R;R1008Q)", "procedure,_shortened": "as §1"}, "PUM1 PUF domain R8-KHQ": {"molecular_target": "PUM1 PUF domain R8-KHQ (Homo sapiens, UniProt Q14671 828-1176, N1122K;Y1123H)", "sequence (Q14671 828-1176 N1122K/Y1123H)": "as the sequence (Q14671 828-1176 C935D/R936Y/Q939S) above, with D108C, Y109R, S112Q, N295K, Y296H counted along it", "procedure,_shortened": "as §1"}, "PUM1 PUF domain R5-DRR": {"molecular_target": "PUM1 PUF domain R5-DRR (Homo sapiens, UniProt Q14671 828-1176, C1007D;Q1011R)", "procedure,_shortened": "as §1"}, "PUM1 PUF domain R5-RGV": {"molecular_target": "PUM1 PUF domain R5-RGV (Homo sapiens, UniProt Q14671 828-1176, C1007R;R1008G;Q1011V)", "sequence (Q14671 828-1176 C1007R/R1008G/Q1011V)": "as the sequence (Q14671 828-1176 C935D/R936Y/Q939S) above, with D108C, Y109R, S112Q, C180R, R181G, Q184V counted along it", "procedure,_shortened": "as §1"}, "PUM1 PUF domain R5-KSD": {"molecular_target": "PUM1 PUF domain R5-KSD (Homo sapiens, UniProt Q14671 828-1176, C1007K;R1008S;Q1011D)", "sequence (Q14671 828-1176 C1007K/R1008S/Q1011D)": "as the sequence (Q14671 828-1176 C935D/R936Y/Q939S) above, with D108C, Y109R, S112Q, C180K, R181S, Q184D counted along it", "procedure,_shortened": "as §1"}, "PUM1 PUF domain R5-KLI": {"molecular_target": "PUM1 PUF domain R5-KLI (Homo sapiens, UniProt Q14671 828-1176, C1007K;R1008L;Q1011I)", "sequence (Q14671 828-1176 C1007K/R1008L/Q1011I)": "as the sequence (Q14671 828-1176 C935D/R936Y/Q939S) above, with D108C, Y109R, S112Q, C180K, R181L, Q184I counted along it", "procedure,_shortened": "as §1"}, "PUM1 PUF domain R4-IML": {"molecular_target": "PUM1 PUF domain R4-IML (Homo sapiens, UniProt Q14671 828-1176, N971I;H972M;Q975L)", "sequence (Q14671 828-1176 N971I/H972M/Q975L)": "as the sequence (Q14671 828-1176 C935D/R936Y/Q939S) above, with D108C, Y109R, S112Q, N144I, H145M, Q148L counted along it", "procedure,_shortened": "as §1"}, "PUM1 PUF domain R1-KRA": {"molecular_target": "PUM1 PUF domain R1-KRA (Homo sapiens, UniProt Q14671 828-1176, S863K;Q867A)", "procedure,_shortened": "as §1"}}, "note": "Changes are numbered by the printed parent chain."}
{"sequence": "GGCUAGAACUAGUGGAUCCCCCGGCGCCCGGCGGCUCGAGCCCGGGUAAGUGGAAAUAGUCUGCAUGCCGCCGGGCGCCAUGCCUGCAGGUCGACUCUAGAAAACAUG", "values": [{"measurement": "binding signal", "setting": "PUM1 PUF domain R6-EWK", "result": "2.84 log2 enrichment (interaction score)"}]}
{"sequence": "GGCUAGAACUAGUGGAUCCCCCGGCGCCCGGCGGCUCGAGCCCGGGUAAGUGUAAAUAGUCUGCAUGCCGCCGGGCGCCAUGCCUGCAGGUCGACUCUAGAAAACAUG", "values": [{"measurement": "binding signal", "setting": "PUM1 PUF domain R5-TFY", "result": "2.23 log2 enrichment (interaction score)"}, {"measurement": "binding signal", "setting": "PUM1 PUF domain R6-IYE", "result": "2.5 log2 enrichment (interaction score)"}, {"measurement": "binding signal", "setting": "PUM1 PUF domain R6-LYL", "result": "2.24 log2 enrichment (interaction score)"}, {"measurement": "binding signal", "setting": "PUM1 PUF domain R4-SRN", "result": "3.38 log2 enrichment (interaction score)"}, {"measurement": "binding signal", "setting": "PUM1 PUF domain R3-DYS", "result": "4.59 log2 enrichment (interaction score)"}, {"measurement": "binding signal", "setting": "PUM1 PUF domain R5-RQT", "result": "1.57 log2 enrichment (interaction score)"}, {"measurement": "binding signal", "setting": "PUM1 PUF domain R4-QPG", "result": "2.21 log2 enrichment (interaction score)"}, {"measurement": "binding signal", "setting": "PUM1 PUF domain R5-DWY", "result": "6.99 log2 enrichment (interaction score)"}, {"measurement": "binding signal", "setting": "PUM1 PUF domain R5-PFG", "result": "6.32 log2 enrichment (interaction score)"}]}
{"sequence": "GGCUAGAACUAGUGGAUCCCCCGGCGCCCGGCGGCUCGAGCCCGGGUAAGUUUAAAUAGUCUGCAUGCCGCCGGGCGCCAUGCCUGCAGGUCGACUCUAGAAAACAUG", "values": [{"measurement": "binding signal", "setting": "PUM1 PUF domain R7-GCD", "result": "3.51 log2 enrichment (interaction score)"}]}
{"sequence": "GGCUAGAACUAGUGGAUCCCCCGGCGCCCGGCGGCUCGAGCCCGGGUAAGUGUAAGUAGUCUGCAUGCCGCCGGGCGCCAUGCCUGCAGGUCGACUCUAGAAAACAUG", "values": [{"measurement": "binding signal", "setting": "PUM1 PUF domain R3-LRE", "result": "3.1 log2 enrichment (interaction score)"}]}
{"sequence": "GGCUAGAACUAGUGGAUCCCCCGGCGCCCGGCGGCUCGAGCCCGGGUAAGUGUGAAUAGUCUGCAUGCCGCCGGGCGCCAUGCCUGCAGGUCGACUCUAGAAAACAUG", "values": [{"measurement": "binding signal", "setting": "PUM1 PUF domain R5-RQQ", "result": "1.47 log2 enrichment (interaction score)"}, {"measurement": "binding signal", "setting": "PUM1 PUF domain R5-DWY", "result": "2.39 log2 enrichment (interaction score)"}]}
{"sequence": "GGCUAGAACUAGUGGAUCCCCCGGCGCCCGGCGGCUCGAGCCCGGGUAAGCGUAAAUAGUCUGCAUGCCGCCGGGCGCCAUGCCUGCAGGUCGACUCUAGAAAACAUG", "values": [{"measurement": "binding signal", "setting": "PUM1 PUF domain R8-KHQ", "result": "4.7 log2 enrichment (interaction score)"}]}
{"sequence": "GGCUAGAACUAGUGGAUCCCCCGGCGCCCGGCGGCUCGAGCCCGGGUAAGUGAAAAUAGUCUGCAUGCCGCCGGGCGCCAUGCCUGCAGGUCGACUCUAGAAAACAUG", "values": [{"measurement": "binding signal", "setting": "PUM1 PUF domain R6-LYL", "result": "3.54 log2 enrichment (interaction score)"}]}
{"sequence": "GGCUAGAACUAGUGGAUCCCCCGGCGCCCGGCGGCUCGAGCCCGGGUAAGUGUUAAUAGUCUGCAUGCCGCCGGGCGCCAUGCCUGCAGGUCGACUCUAGAAAACAUG", "values": [{"measurement": "binding signal", "setting": "PUM1 PUF domain R5-RQQ", "result": "5.69 log2 enrichment (interaction score)"}, {"measurement": "binding signal", "setting": "PUM1 PUF domain R5-DRR", "result": "2.64 log2 enrichment (interaction score)"}, {"measurement": "binding signal", "setting": "PUM1 PUF domain R5-RGV", "result": "0.34 log2 enrichment (interaction score)"}, {"measurement": "binding signal", "setting": "PUM1 PUF domain R5-KSD", "result": "1.41 log2 enrichment (interaction score)"}]}
{"sequence": "GGCUAGAACUAGUGGAUCCCCCGGCGCCCGGCGGCUCGAGCCCGGGUAAGUGUCAAUAGUCUGCAUGCCGCCGGGCGCCAUGCCUGCAGGUCGACUCUAGAAAACAUG", "values": [{"measurement": "binding signal", "setting": "PUM1 PUF domain R5-RQQ", "result": "5.36 log2 enrichment (interaction score)"}, {"measurement": "binding signal", "setting": "PUM1 PUF domain R5-DRR", "result": "3.48 log2 enrichment (interaction score)"}, {"measurement": "binding signal", "setting": "PUM1 PUF domain R5-RGV", "result": "2.55 log2 enrichment (interaction score)"}, {"measurement": "binding signal", "setting": "PUM1 PUF domain R5-RQT", "result": "4.99 log2 enrichment (interaction score)"}, {"measurement": "binding signal", "setting": "PUM1 PUF domain R5-KLI", "result": "2.75 log2 enrichment (interaction score)"}, {"measurement": "binding signal", "setting": "PUM1 PUF domain R5-KSD", "result": "2.5 log2 enrichment (interaction score)"}, {"measurement": "binding signal", "setting": "PUM1 PUF domain R5-DWY", "result": "1.16 log2 enrichment (interaction score)"}]}
{"sequence": "GGCUAGAACUAGUGGAUCCCCCGGCGCCCGGCGGCUCGAGCCCGGGUAAGUGUAGAUAGUCUGCAUGCCGCCGGGCGCCAUGCCUGCAGGUCGACUCUAGAAAACAUG", "values": [{"measurement": "binding signal", "setting": "PUM1 PUF domain R4-IML", "result": "3.09 log2 enrichment (interaction score)"}]}
{"sequence": "GGCUAGAACUAGUGGAUCCCCCGGCGCCCGGCGGCUCGAGCCCGGGUAAGUGUACAUAGUCUGCAUGCCGCCGGGCGCCAUGCCUGCAGGUCGACUCUAGAAAACAUG", "values": [{"measurement": "binding signal", "setting": "PUM1 PUF domain R4-QPG", "result": "3.33 log2 enrichment (interaction score)"}]}
{"sequence": "GGCUAGAACUAGUGGAUCCCCCGGCGCCCGGCGGCUCGAGCCCGGGUAAGUGUAUAUAGUCUGCAUGCCGCCGGGCGCCAUGCCUGCAGGUCGACUCUAGAAAACAUG", "values": [{"measurement": "binding signal", "setting": "PUM1 PUF domain R4-SRN", "result": "0.7 log2 enrichment (interaction score)"}, {"measurement": "binding signal", "setting": "PUM1 PUF domain R4-QPG", "result": "5.06 log2 enrichment (interaction score)"}]}
{"sequence": "GGCUAGAACUAGUGGAUCCCCCGGCGCCCGGCGGCUCGAGCCCGGGUAAGUGUAAAUCGUCUGCAUGCCGCCGGGCGCCAUGCCUGCAGGUCGACUCUAGAAAACAUG", "values": [{"measurement": "binding signal", "setting": "PUM1 PUF domain R1-KRA", "result": "5.03 log2 enrichment (interaction score)"}]}
